Only some compounds are listed: those with a hit (about 1.4% of all), similar ones and a draw of the others.
Rango dissoc inh = qHTS Assay for Inhibitors of RanGTP induced Rango (Ran-regulated importin-beta cargo) - Importin beta complex dissociation; Snurportin-1 (Homo sapiens) + GTP-binding nuclear protein Ran (Homo sapiens) + Importin …; Biochemical FRET Rango-importin beta, RanGTP-induced dissociation; Potency, µM (highest dose often 46.1 µM), inactives show at the top dose activity change, negative = inhibition; actives 0.071% (n = 340,000); also: potency is read from the fitted curve at half-maximal effect; % of control where 0% means no effect; nearly all actives have a fitted effect of over 45% in size
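Quantitative HTS using a FRET biosensor: 0.1 uM Rango, 0.25 uM importin beta, 0.6 uM Ran, 2 mM GTP, 0.2 uM RCC1 final, PBS with DTT, Tween-20 and BSA. Post-read taken 45 min after Ran addition.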
KCNH2 WT inh = qHTS for Inhibitors of KCHN2 3.1: Wildtype qHTS; AID 720551, 2013; Voltage-gated inwardly rectifying potassium channel KCNH2 (Homo sapiens), Q12809; activity change, % at 1.84 µM; actives 0.37% (n = 340,000); U2OS, BacMam KCNH2, thallium flux FluxOr; active compounds read low;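 active = maximum activity change below -70%; inconclusive = maximum activity change between -70% and -50%; inactive = maximum activity change above -50%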; also: % is scaled to controls: 0 for no effect and ±100 for the full control effect
Target sequence (Q12809 whole entry, looked up): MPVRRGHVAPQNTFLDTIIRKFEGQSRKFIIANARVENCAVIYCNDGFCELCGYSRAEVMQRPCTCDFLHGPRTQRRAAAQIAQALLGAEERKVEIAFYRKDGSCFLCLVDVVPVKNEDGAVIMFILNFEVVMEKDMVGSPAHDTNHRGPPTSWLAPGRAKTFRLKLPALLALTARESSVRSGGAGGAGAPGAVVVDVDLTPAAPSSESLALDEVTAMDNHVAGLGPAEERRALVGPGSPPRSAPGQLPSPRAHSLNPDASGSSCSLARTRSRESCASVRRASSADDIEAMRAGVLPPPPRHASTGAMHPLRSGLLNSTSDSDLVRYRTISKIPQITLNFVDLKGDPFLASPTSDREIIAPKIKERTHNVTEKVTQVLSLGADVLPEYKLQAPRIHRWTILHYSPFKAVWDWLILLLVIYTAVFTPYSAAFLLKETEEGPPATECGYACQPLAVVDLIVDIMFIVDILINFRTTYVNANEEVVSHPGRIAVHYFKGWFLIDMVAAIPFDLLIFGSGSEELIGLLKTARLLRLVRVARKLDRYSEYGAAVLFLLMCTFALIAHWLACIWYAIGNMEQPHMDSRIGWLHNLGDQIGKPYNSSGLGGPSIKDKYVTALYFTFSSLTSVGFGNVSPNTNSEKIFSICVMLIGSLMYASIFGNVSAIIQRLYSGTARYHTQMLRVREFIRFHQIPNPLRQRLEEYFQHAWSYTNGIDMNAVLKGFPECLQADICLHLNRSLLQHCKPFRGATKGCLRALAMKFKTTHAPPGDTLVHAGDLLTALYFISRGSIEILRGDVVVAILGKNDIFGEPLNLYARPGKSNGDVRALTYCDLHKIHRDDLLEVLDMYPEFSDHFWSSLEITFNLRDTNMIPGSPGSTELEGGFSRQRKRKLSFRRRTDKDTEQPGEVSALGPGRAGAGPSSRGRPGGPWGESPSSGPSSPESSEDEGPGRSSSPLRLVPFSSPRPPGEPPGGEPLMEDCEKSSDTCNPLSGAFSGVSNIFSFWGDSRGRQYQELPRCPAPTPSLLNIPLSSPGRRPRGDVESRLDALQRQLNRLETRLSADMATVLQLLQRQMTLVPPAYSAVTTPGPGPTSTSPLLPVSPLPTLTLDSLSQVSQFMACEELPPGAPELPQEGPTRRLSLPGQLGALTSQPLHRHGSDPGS
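U2OS cells transduced with wild-type KCNH2 virus are loaded with FluxOr dye for 45 min, and thallium flux is measured in kinetic reads before and after stimulation buffer. Rate constants are normalized to DMSO controls.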
Rango complex inh = qHTS Assay for Inhibitors of Rango (Ran-regulated importin-beta cargo) - Importin beta complex formation; Potency, µM (top dose mostly 92.2 µM), for the others: at the top dose inhibition of complex formation; Rango CFP/YFP FRET sensor + importin beta, 45 min; Importin subunit beta-1 (Homo sapiens), Q14974; actives 0.031% (n = 340,000);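 also: potency is read from the fitted curve at half-maximal effect; 0% = DMSO wells and 100% = buffer wells lacking importin beta; nearly all actives have a fitted effect of over 15% in size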
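Inhibition scored from the CFP 486 nm/YFP 530 nm FRET ratio 45 min after adding 0.125 microM importin beta to 50 nM Rango biosensor preincubated 5 min with compound (room temperature, PBS with DTT, Tween-20, BSA). No-importin wells as positive control.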
KCNH2 3.1 block = qHTS for Inhibitors of KCHN2 3.1: Mutant qHTS; U2OS KCNH2 3.1, thallium flux FluxOr; active compounds read low; activity change, % (tested at about 1.8 µM); actives 0.95% (n = 340,000); AID 720553, 2013;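 active = maximum activity change below -70%; inconclusive = maximum activity change from -70% to -50%; inactive = maximum activity change above -50%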;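 also: thallium influx rate constant from kinetic fluorescence after stimulation buffer; % is scaled to controls: 0 for no effect and ±100 for the full control effect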
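Steps: virus added to U2OS suspension (4 h, RT, dark); medium with 10% FBS added, cells plated, 37 C overnight; FluxOr/Red40 loading buffer 45 min RT; stimulation buffer, 2 min kinetic read; rate constant normalized.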
CCT chaperon mod = High-Throughput Screening for Modulators of Cytosolic Chaperonin Activity; purified chaperonin ATPase assay, HTRF ADP detection, 30 min; activity change, % (concentration not given with the values), hits read low; actives 0.3% (n = 360,000); AID 651819, 2012; in the data active = activity change below about -30%; also: % is scaled to controls: 0 for no effect and ±100 for the full control effect
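Nucleotide hydrolysis assay: TRiC at 20–40 nM final (set by batch activity) with 10 uM ATP, 30 min at 37 °C, in presence of 76 uM compound. Detection by competitive ADP HTRF, 30 min ambient.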
Mm-Cpn inhibitor = Inhibitors of TCP-1 ring complex (TRiC) of Methanococcus maripaludis (MmCpn): qHTS. purified Mm-Cpn ATPase, ADP Transcreener TR-FRET. Potency, µM (highest dose often 76.9 µM), for inactives: top-dose activity, negative = inhibition, hits mostly inhibitors. actives 0.031% (n = 330,000). AID 504842, 2011; active = well fitted inhibition curve with a large enough effect; inconclusive = small, poorly fitted or top-dose-only effect; also: potency is read from the fitted curve at half-maximal effect; % is scaled to controls: 0 for no effect and ±100 for the full control effect; nearly all actives have a fitted effect of over 80% in size
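Purified archaeal chaperonin (25 nM final) was preincubated with compound for 10 min at 37°C, then ATP (10 uM final) was added for 30 min at 37°C in Tris pH 7.4/KCl/MgCl2/DTT buffer. ADP was quantified by HTRF Transcreener TR-FRET.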
* marks the source's active call; other numbers are inactive results; ? = inconclusive; . = no result given; [ ] = dose if it differs, or a comment. Unless noted, calls follow the shape of the full dose curve.

SMILES	Rango dissoc inh	KCNH2 WT inh	Rango complex inh	KCNH2 3.1 block	CCT chaperon mod	Mm-Cpn inhibitor
Cc1cc(N2C(=O)C3CC=CC(C)C3C2=O)no1 (centres undefined)	-17%	-4	-3%	3	-1	1%
OC(CN1CCN(C(c2ccccc2)c2ccccc2)CC1)c1ccccc1 (centres undefined)	1%	38	-1%	-6	1	0%
O=C(NCCCn1ccnc1)/C(=C\c1ccc(Br)cc1)NC(=O)c1ccccc1	1%	-125*	6%	-104*	1	-4%
CCOC(=O)/C(C#N)=C/Nc1cc(F)ccc1C	13%	9	-2%	5	1	2%
Cc1cc(N2CCN(c3ccc(C(F)(F)F)cc3[N+](=O)[O-])CC2)c2ccccc2n1	9%	-98*	0%	-102*	-2	3%
O=C(c1cnn2c(C(F)(F)F)cc(-c3ccco3)nc12)N1CCCCCC1	?	-7	?	6	0	-11%
CC(=O)c1ccccc1OCC(O)CN1CCN(C(c2ccccc2)c2ccccc2)CC1 (centres undefined)	-6%	-74*	0%	-85*	-3	4%
COc1ccccc1C(=O)N/C(=C/c1ccc(Br)cc1)C(=O)NCCCn1ccnc1	-4%	-125*	4%	-99*	2	1%
Cc1cccc(Nc2nc(N)nc(CN3CCN(Cc4ccc5c(c4)OCO5)CC3)n2)c1	0%	-26	4%	-110*	-8	-3%
Cc1ccc(-c2nnn(CC(=O)N(CC(=O)NC3CCCC3)c3ccc(F)cc3)n2)o1	-12%	-74*	0%	6	-3	1%
Cc1[nH]c2ccccc2c1/C=C/C(=O)c1ccccc1	?	-28	?	-86*	1	0%
Cc1ccc(CN2CCN(Cc3cccn3-c3nccs3)CC2CCO)cc1 (centres undefined)	-3%	-27	-4%	-88*	3	?
CC(C)C[C@@H](COc1ccccc1)N1CCN(CCc2ccccc2)CCC1=O	14%	-20	1%	-96*	-1	0%
Cc1cc(C)cc(C(=O)NCC(=O)OC(C)C(=O)N(C)c2ccccc2)c1 (centres undefined)	-17%	-13	3%	10	2	2%
CCn1c(SCC(=O)NCc2ccc3c(c2)OCO3)nnc1-c1ccncc1	3%	1	-1%	-4	-53*	0%
COC(=O)C1=C(C)N(Cc2ccccc2)C(=NCC2CC2)N[C@H]1c1ccc(Br)cc1	.	.	.	.	.	-1%
Cc1ccc(S(=O)(=O)N2C=CC(C(F)(F)F)=NCC2)cc1	3%	-76*	-5%	13	0	0%
O=C(COC(=O)C1CC2C=CC1C2)Nc1cccc(S(=O)(=O)N2CCOCC2)c1 (centres undefined)	-2%	2	-2%	-104*	2	0%
O=C(Nc1ccccc1C(=O)O)c1cc(S(=O)(=O)NCc2ccccc2)ccc1Cl	-8%	-8	2%	-2	-60*	1%
O=C(c1ccc2c(c1)OCO2)C1CCCN(Cc2ccc(OC(F)F)cc2)C1 (centres undefined)	-11%	-8	?	-94*	-3	-2%
COc1ccc(S(=O)(=O)NCC(=O)N(Cc2ccco2)C(C(=O)NC(C)(C)C)C(C)C)cc1 (centres undefined)	0%	13	0%	0	-1	2%
O=S(=O)(c1ccccc1)N1CCN(c2ccnc3cc(Cl)ccc23)CC1	-6%	-10	?	?	-5	2%
COc1ccc(C(=O)NCCS(=O)(=O)N(C)Cc2ccccc2)cc1	-22%	6	2%	8	-3	-1%
O=C(c1cccc([N+](=O)[O-])c1)N1CCN(C/C=C/c2ccccc2)CC1	0%	35	0%	-16	-9	1%
COC(=O)C(CC(C)C)NC(=O)c1ccc([N+](=O)[O-])cc1 (centres undefined)	17%	-22	5%	-11	-3	1%
